Drawing on ChEMBL document CHEMBL1201862, “PubChem BioAssay data set” (2004), this text covers Potency for 14 compounds.

The campaign covered roughly 220,000 compounds. About 16,000 (7.3%) were called active. Inconclusive results (about 25%) are left out. No cut-off for these calls is given here. The entries come from a sample that favours actives as a whole.

In the assay the target is T1, Aldehyde dehydrogenase 1A1 (Homo sapiens) (UniProt P00352).
T1 sequence (whole entry): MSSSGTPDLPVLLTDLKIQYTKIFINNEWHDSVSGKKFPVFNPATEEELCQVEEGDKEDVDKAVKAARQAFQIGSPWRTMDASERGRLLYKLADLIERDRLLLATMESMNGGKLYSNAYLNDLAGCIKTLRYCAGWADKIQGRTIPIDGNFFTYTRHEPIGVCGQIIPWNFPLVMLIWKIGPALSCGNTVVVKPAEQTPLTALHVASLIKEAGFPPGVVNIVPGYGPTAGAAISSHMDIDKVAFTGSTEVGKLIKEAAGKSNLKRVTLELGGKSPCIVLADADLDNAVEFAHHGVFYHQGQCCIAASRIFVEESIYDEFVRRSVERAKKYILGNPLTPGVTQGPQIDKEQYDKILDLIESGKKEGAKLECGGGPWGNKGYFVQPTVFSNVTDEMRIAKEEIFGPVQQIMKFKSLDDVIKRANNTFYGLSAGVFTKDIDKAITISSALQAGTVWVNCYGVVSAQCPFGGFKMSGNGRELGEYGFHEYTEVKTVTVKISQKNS
Description: qHTS Assay for Inhibitors of Aldehyde Dehydrogenase 1 (ALDH1A1). [Related pubchem assays: 1030 (qHTS Validation Assay for Inhibitors of aldehyde dehydrogenase 1 (ALDH1A1))]. The assay is classed as functional. On the technique in general: In qHTS, concentration-response curves come from the screen itself.
On to `CC(C)C1SC(N/N=C/c2ccco2)=NC1=O` (centres undefined), for which the Potency was 200 µM (active). As for `O=C(O)c1ccc2c(c1)CC(c1ccccc1)OC2=O` (centres undefined), the entry is “inactive”; as for `O=C(N/N=C/c1ccc2c(c1)OCO2)c1ccc(Br)o1`, “inactive”. As for `N#CC1=C(N)Oc2c(oc(CO)cc2=O)C12C(=O)Nc1ccc(Cl)cc12` (centres undefined), the entry is “inactive”. As for `CCOC(=O)N1CCN(c2nc3ccccc3nc2C(C#N)C(=O)NCCc2ccccc2)CC1` (centres undefined), the figure is 398 µM (active); as for `CC(C(=O)NN=C(c1ccccc1)c1ccccc1)N1CCCC1` (centres undefined), “inactive”. For the compound `CC(=O)OCc1ccccc1`, the Potency is 20 µM (active). On to `COc1ccc(N2CC(C(=O)OCC(=O)c3cccc(OC)c3)CC2=O)cc1` (centres undefined), for which the Potency was 224 µM (active). As for `CCOC(=O)CN1C(=O)N[C@@H](c2cccc(C(F)(F)F)c2)C(C(=O)OC)=C1C`, the entry is “inactive”; as for `C[C@@H]1C[C@H]2[C@@H]3C[C@H](F)C4=CC(=O)C=C[C@]4(C)[C@@]3(F)[C@@H](O)C[C@]2(C)[C@@]1(O)C(=O)CO`, “inactive”; as for `O=C(/C=C/c1ccc(Cl)cc1)c1cccs1`, 12.6 µM (active).

In the case of `O=C(Cn1c2ccccc2c(=O)c2cc([N+](=O)[O-])ccc21)Nc1ccccc1Cl`, the Potency entry is “inactive”. As for `O=C(c1no[n+]([O-])c1C(=O)c1csc2ccccc12)c1csc2ccccc12`, the figure is 3.55 µM (active). As for `CCc1ccc(Oc2coc3cc(OCC(=O)Nc4cc(C)ccc4C)ccc3c2=O)cc1`, the entry is “inactive”.
